Out of some 5,500 compounds screened, about 2,000 (36%) were called active. Another 18% or so got no clear call; they are omitted. Rule as the data show it: active = normalized growth mostly below about 0.91 (no sharp cut-off); inconclusive = no clear call, values can overlap the other calls; inactive = mostly above about 0.92. The list shows a part of the results.
Assay: chemical genetic growth profiling, strain panel (AID 1159580);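 also: tested at 20 µM; growth read once vehicle control cultures reached saturation at 30 °C; 1 = growth at the plate median or of vehicle wells; lower values mean less growth of the strain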
Details: growth OD

Measured: normalized growth

N[C@@H](CCC(=O)N[C@@H](CS)C(=O)NCC(=O)O)C(=O)O
inactive: S. cerevisiae deletion strains, locus YKL009W, strain mrt4, stronger effect = lower value 0.954 | S. cerevisiae deletion strains, locus YKL068W, stronger effect = lower value 0.996 | S. cerevisiae deletion strains, locus YKL085W, strain MDH1 (second series), stronger effect = lower value 0.979 | S. cerevisiae deletion strains, locus YKL085W, strain MDH1, stronger effect = lower value 0.979 | S. cerevisiae deletion strains, locus YKL160W, strain elf1, stronger effect = lower value 0.978 | S. cerevisiae deletion strains, locus YKL190W, strain CNB1, stronger effect = lower value 0.993 | S. cerevisiae deletion strains, locus YKR001C, strain vps1, stronger effect = lower value 0.994 | S. cerevisiae deletion strains, locus YKR026C, strain gcn3, stronger effect = lower value 0.987 | S. cerevisiae deletion strains, locus YKR091W, strain srl3, stronger effect = lower value 0.985 | S. cerevisiae deletion strains, locus YLL001W, strain dnm1, stronger effect = lower value 0.963 | S. cerevisiae deletion strains, locus YLL026W, stronger effect = lower value 0.975 | S. cerevisiae deletion strains, locus YLL041C, strain sdh2, stronger effect = lower value 1 | S. cerevisiae deletion strains, locus YLR027C, strain aat2, stronger effect = lower value 0.97 | S. cerevisiae deletion strains, locus YLR039C, strain RIC1, stronger effect = lower value 0.981 | S. cerevisiae deletion strains, locus YLR058C, strain SHM2, stronger effect = lower value 0.996 | S. cerevisiae deletion strains, locus YLR102C, strain apc9, stronger effect = lower value 0.986 | S. cerevisiae deletion strains, locus YLR113W, strain HOG1, stronger effect = lower value 0.97 | S. cerevisiae deletion strains, locus YLR221C, strain rsa3, stronger effect = lower value 1 | S. cerevisiae deletion strains, locus YLR258W, strain gsy2, stronger effect = lower value 1.01 | S. cerevisiae deletion strains, locus YLR262C, strain YPT6 (second series), stronger effect = lower value 1 | S. cerevisiae deletion strains, locus YLR262C, strain YPT6, stronger effect = lower value 0.92 | S. cerevisiae deletion strains, locus YLR268W, strain sec22, stronger effect = lower value 0.983 | S. cerevisiae deletion strains, locus YLR320W, strain mms22, stronger effect = lower value 1.02 | S. cerevisiae deletion strains, locus YLR330W, strain CHS5, stronger effect = lower value 0.999 | S. cerevisiae deletion strains, locus YLR342W, strain FKS1 (second series), stronger effect = lower value 1.03 | S. cerevisiae deletion strains, locus YLR342W, strain FKS1, stronger effect = lower value 0.982 | S. cerevisiae deletion strains, locus YLR357W, strain rsc2, stronger effect = lower value 0.973 | S. cerevisiae deletion strains, locus YLR370C, strain arc18, stronger effect = lower value 0.985 | S. cerevisiae deletion strains, locus YLR371W, strain rom2, stronger effect = lower value 0.979 | S. cerevisiae deletion strains, locus YLR384C, strain iki3, stronger effect = lower value 0.98 | S. cerevisiae deletion strains, locus YLR418C, strain cdc73, stronger effect = lower value 0.98 | S. cerevisiae deletion strains, locus YML016C, strain PPZ1, stronger effect = lower value 1 | S. cerevisiae deletion strains, locus YML032C, strain rad52, stronger effect = lower value 0.989 | S. cerevisiae deletion strains, locus YML120C, strain ndi1, stronger effect = lower value 0.981 | S. cerevisiae deletion strains, locus YML124C, strain tub3, stronger effect = lower value 0.995 | S. cerevisiae deletion strains, locus YMR058W, strain fet3, stronger effect = lower value 0.99 | S. cerevisiae deletion strains, locus YMR078C, strain ctf18, stronger effect = lower value 0.977 | S. cerevisiae deletion strains, locus YMR125W, strain sto1, stronger effect = lower value 1 | S. cerevisiae deletion strains, locus YMR129W, stronger effect = lower value 1 | S. cerevisiae deletion strains, locus YMR205C, strain PFK2, stronger effect = lower value 0.993 | S. cerevisiae deletion strains, locus YMR223W, strain ubp8, stronger effect = lower value 0.985 | S. cerevisiae deletion strains, locus YMR231W, strain pep5, stronger effect = lower value 1.02 | S. cerevisiae deletion strains, locus YMR307W, strain GAS1, stronger effect = lower value 1.12 | S. cerevisiae deletion strains, locus YNL067W, strain RPL9B, stronger effect = lower value 0.969 | S. cerevisiae deletion strains, locus YNL071W, strain lat1, stronger effect = lower value 1.01 | S. cerevisiae deletion strains, locus YNL128W, strain TEP1, stronger effect = lower value 0.963 | S. cerevisiae deletion strains, locus YNL183C, strain NPR1, stronger effect = lower value 0.97 | S. cerevisiae deletion strains, locus YNL209W, strain ssb2, stronger effect = lower value 1.01 | S. cerevisiae deletion strains, locus YNL233W, strain BNI4, stronger effect = lower value 0.989 | S. cerevisiae deletion strains, locus YNL248C, strain rpa49, stronger effect = lower value 1.03 | S. cerevisiae deletion strains, locus YNL250W, strain rad50, stronger effect = lower value 0.987 | S. cerevisiae deletion strains, locus YNL271C, strain bni1, stronger effect = lower value 0.982 | S. cerevisiae deletion strains, locus YNL298W, strain CLA4, stronger effect = lower value 0.986 | S. cerevisiae deletion strains, locus YNL307C, strain MCK1, stronger effect = lower value 0.99 | S. cerevisiae deletion strains, locus YNL322C, strain KRE1 (second series), stronger effect = lower value 0.998 | S. cerevisiae deletion strains, locus YNR049C, strain mso1, stronger effect = lower value 0.996 | S. cerevisiae deletion strains, locus YNR052C, strain pop2, stronger effect = lower value 0.988 | S. cerevisiae deletion strains, locus YOL006C, strain TOP1, stronger effect = lower value 0.986 | S. cerevisiae deletion strains, locus YOL012C, strain htz1 0.759 | S. cerevisiae deletion strains, locus YOL147C, strain pex11, stronger effect = lower value 0.995 | S. cerevisiae deletion strains, locus YOR001W, strain rrp6, stronger effect = lower value 0.971 | S. cerevisiae deletion strains, locus YOR061W, strain CKA2, stronger effect = lower value 0.993 | S. cerevisiae deletion strains, locus YOR069W, strain VPS5, stronger effect = lower value 1 | S. cerevisiae deletion strains, locus YOR070C, strain gyp1, stronger effect = lower value 1.02 | S. cerevisiae deletion strains, locus YOR080W, strain dia2, stronger effect = lower value 0.988 | S. cerevisiae deletion strains, locus YOR083W, strain WHI5, stronger effect = lower value 0.973 | S. cerevisiae deletion strains, locus YOR106W, strain vam3, stronger effect = lower value 0.987 | S. cerevisiae deletion strains, locus YOR136W, strain idh2, stronger effect = lower value 0.993 | S. cerevisiae deletion strains, locus YOR144C, strain elg1, stronger effect = lower value 0.995 | S. cerevisiae deletion strains, locus YOR184W, strain ser1, stronger effect = lower value 0.989 | S. cerevisiae deletion strains, locus YOR231W, strain MKK1, stronger effect = lower value 0.966 | S. cerevisiae deletion strains, locus YOR265W, strain rbl2, stronger effect = lower value 0.996 | S. cerevisiae deletion strains, locus YOR270C, strain vph1, stronger effect = lower value 1.03 | S. cerevisiae deletion strains, locus YOR290C, strain snf2, stronger effect = lower value 1.01 | S. cerevisiae deletion strains, locus YOR316C, strain cot1, stronger effect = lower value 0.998 | S. cerevisiae deletion strains, locus YPL051W, strain arl3, stronger effect = lower value 0.993 | S. cerevisiae deletion strains, locus YPL078C, strain atp4, stronger effect = lower value 0.972 | S. cerevisiae deletion strains, locus YPL106C, strain sse1, stronger effect = lower value 0.985 | S. cerevisiae deletion strains, locus YPL240C, strain hsp82, stronger effect = lower value 1.01 | S. cerevisiae deletion strains, locus YPL241C, strain CIN2, stronger effect = lower value 0.993 | S. cerevisiae deletion strains, locus YPL256C, strain CLN2, stronger effect = lower value 0.913 | S. cerevisiae deletion strains, locus YPR119W, strain clb2, stronger effect = lower value 0.988 | S. cerevisiae deletion strains, locus YPR141C, strain kar3, stronger effect = lower value 0.981 | S. cerevisiae deletion strains, locus YPR163C, strain tif3, stronger effect = lower value 0.996 | S. cerevisiae deletion strains, locus YPR167C, strain met16, stronger effect = lower value 0.98 | S. cerevisiae deletion strains, strain wtn01, stronger effect = lower value 0.984 | S. cerevisiae strains, strain wild type, stronger effect = lower value 0.998

— PubChem BioAssay AID1159580 (chemical genetic matrix, 2015)
